# From PubChem BioAssay (NCATS)
# Values joined by “and” are separate entries in the source; they are usually repeats but may differ in a detail not shown here. Equal entries are not always repeated. Inconclusive results are not listed. A call without a number means that no potency is given here. A number with no mark means an inactive call. Active and inactive are the calls of the source. Calls follow the shape of the dose curve; as a rule, active = well fitted cell-killing curve with a large enough effect; inconclusive = small, poorly fitted or top-dose-only effect; inactive = flat fitted curve, though single readings scatter.
# Test: Cellular viability qHTS for adrenocortical cancer (ACC) cell line NCI-H295R (AID 1963990); also: nearly all actives have a fitted effect of over 60% in size
# Conditions: CellTiter-Glo ATP luminescence, 48 h; series mostly up to 46.1 µM
# Summary of the method: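 Compound titrations (up to 46 uM final) are applied to NCI-H295R cultures for 48 h at 37C. Viable cell number is estimated by CellTiter-Glo signal, normalised to DMSO and doxorubicin controls.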
# Potency is read from the fitted curve at half-maximal effect.
Structure (SMILES),Potency,"activity change, negative = viability loss"
Oc1ccc(-c2nc(-c3ccc(F)cc3)c(-c3ccncc3)[nH]2)cc1,inactive,–
Cc1c(C(=O)Nc2ccc(N3C[C@@H](C)O[C@@H](C)C3)nc2)cccc1-c1ccc(OC(F)(F)F)cc1,10 µM (active),–
CC(C)NCC(O)c1ccc(NS(C)(=O)=O)cc1 (stereo not given),inactive,–
COc1ccc(C2CNC(=O)C2)cc1OC1CCCC1 (stereo not given),inactive,–
CC(C)Nc1cc(-c2c[nH]c(C(=O)N[C@H](CO)c3cccc(Cl)c3)c2)c(Cl)cn1,8.91 µM (active),–
Cc1cccc(-c2[nH]c(C(C)(C)C)nc2-c2ccc3nccnc3c2)n1,inactive,–
Cc1ncc([N+](=O)[O-])n1CCO,inactive,–
C#Cc1cccc(Nc2ncnc3cc(OCCOC)c(OCCOC)cc23)c1,6.51 µM (active),–
C=C(C)[C@@H]1CC[C@]2(C)CC[C@]3(C)[C@H](CC[C@@H]4[C@@]5(C)CC[C@H](O)C(C)(C)[C@H]5CC[C@]43C)[C@@H]12,inactive,–
C[Se]CCC(N)C(=O)O (stereo not given),inactive,–
COc1ccc2c(c1)c(CC(=O)OCC(=O)O)c(C)n2C(=O)c1ccc(Cl)cc1,inactive,–
O=c1cc(N2CCOCC2)oc2c(-c3cccc4c3sc3ccccc34)cccc12,12.6 µM (active),–
CCn1nnc2c(N3CCOCC3)nc(-c3ccc(NC(=O)Nc4ccc(C(=O)N5CCN(C)CC5)cc4)cc3)nc21,inactive,–
COc1cc2ncnc(Nc3ccc(F)c(Cl)c3)c2cc1OCCCN1CCOCC1,inactive,–
Cc1cnc(C(=O)NCCc2ccc(S(=O)(=O)NC(=O)NC3CCCCC3)cc2)cn1,inactive,–
CC(C)[C@H](N)C(=O)OCCOCn1cnc2c(=O)[nH]c(N)nc21,inactive,–
CC(=O)O[C@H]1C(=O)[C@@]2(C)C([C@H](OC(=O)c3ccccc3)[C@]3(O)C[C@H](OC(=O)[C@H](O)[C@@H](NC(=O)c4ccccc4)c4ccccc4)C(C)=C1C3(C)C)[C@]1(OC(C)=O)CO[C@@H]1C[C@@H]2O (stereo not given in full),0.1 µM (active),–
NS(=O)(=O)c1cccc2c1C(=O)c1cccc(O)c1C2=O,0.631 µM (active),–

Structure (SMILES),Potency,"activity change, negative = viability loss"
NC1(C(=O)N[C@@H](CCO)c2ccc(Cl)cc2)CCN(c2ncnc3[nH]ccc23)CC1,5.62 µM (active),–
Cn1cc(C[C@@H](N)C(=O)O)c2ccccc21,–,-13.9% [at 9.17 µM]
CCCn1c(=O)c2[nH]c(C34CC5CC3C[C@@H](C5)C4)nc2n(CCC)c1=O,inactive,–
CC(C)(OCc1nn(Cc2ccccc2)c2ccccc12)C(=O)O,inactive,–
CC(C(=O)O)c1ccc2c(c1)CC(=O)c1ccccc1S2 (stereo not given),inactive,–
O=c1cc(-c2cccc3c2Sc2ccccc2S3)oc(N2CCOCC2)c1,25.1 µM (active),–
COc1cc2c(Nc3ccc(Cl)c(Cl)c3F)ncnc2cc1OCC1C[C@@H]2CN(C)C[C@@H]2C1 (stereo not given in full),7.94 µM (active) and 8.91 µM (active),–
CN(C)c1nc(N(C)C)nc(N(C)C)n1,inactive,–
C[C@H](CCC(=O)O)[C@H]1CCC2C3C[C@H](O)[C@@H]4C[C@H](O)CC[C@]4(C)C3CC[C@@]21C (stereo not given in full),inactive,–
CCN(CC)CCNC(=O)c1ccc2nc(-c3ccccc3)c(-c3ccc(CN4CCC(n5c(=O)[nH]c6ccccc65)CC4)cc3)nc2c1,3.98 µM (active),–
CC1=C[C@@H]2[C@@H]([C@@H](O)C[C@@]3(C)[C@H]2C[C@@H](C)[C@]3(O)C(=O)CO)[C@@]2(C)Cc3cnn(-c4ccccc4)c3C=C12,8.91 µM (active),–
CNC(=O)Nc1ccc(-c2nc(N3CC4CCC(C3)O4)c3cnn(C4CCC5(CC4)OCCO5)c3n2)cc1,0.282 µM (active),–
Oc1cc2c(cc1O)C1c3ccc(O)c(O)c3OCC1(O)C2 (stereo not given),inactive,–
COc1cc(NS(=O)(=O)c2ccc(N)cc2)nc(OC)n1,inactive,–
CC(C)C(=O)Nc1ncc(-c2cc(C(F)F)nn2-c2c(Cl)cccc2Cl)s1,22.4 µM (active),–
CCc1cc(C(N)=S)ccn1,inactive,–
CNC1CCC(N(Cc2cccc(-c3ccncc3)c2)C(=O)c2sc3c(F)ccc(F)c3c2Cl)CC1 (stereo not given),7.08 µM (active),–
